Assay outcomes as filed in PubChem BioAssay.
HCMV antiviral: qHTS Assay for inhibitors of the human cytomegalovirus (HCMV) | HFF cells, HCMV-luciferase reporter, 72 h; stronger effect = lower value | activity change, negative = inhibition, % at 57.5 µM | 410,000 compounds, 4.5% hits | AID 1259415, 2018; in the data active = activity change below about -60%; inconclusive = no clear call, values can overlap the other calls; inactive = above about -39%; note: % is set by controls: 0 for no effect and ±100 for the full control effect
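Human foreskin fibroblasts infected with luciferase-reporter HCMV at MOI 1 PFU/cell, compounds at two doses. Luciferase measured 72 h post infection; normalized to buffer-only basal and Salinomycin (10uM) controls.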
Pf growth 48h: Primary qHTS for delayed death inhibitors of the malarial parasite plastid, 48 hour incubation | P. falciparum luciferase growth in erythrocytes, 48 h | 310,000 compounds, 5.9% hits | Potency, µM (series often up to 28.7 µM), for the others: at the highest dose activity change, negative = inhibition, actives largely listed as inhibitors; note: potency is the fitted concentration of half-maximal effect; % is set by controls: 0 for no effect and ±100 for the full control effect
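Parasite viability was followed by luminescence of a genomically integrated firefly luciferase. Cultures held 0.1% parasitemia at 2% hematocrit (final), incubated under 5% CO2 at 37 C.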
Pf growth 96h: Primary qHTS for delayed death inhibitors of the malarial parasite plastid, 96 hour incubation; P. falciparum luciferase reporter growth, 96 h; Potency, µM (series often up to 28.7 µM), inactives show at the highest dose activity change, negative = inhibition, usual class: inhibitors; 320,000 compounds, 6.9% hits; AID 504834, 2011; note: potency is the fitted concentration of half-maximal effect; % is set by controls: 0 for no effect and ±100 for the full control effect
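96 h incubation, 37 C, 5% CO2, of luciferase-reporter P. falciparum-infected RBCs (2% hematocrit, 0.05% parasitemia final) with test compounds; endpoint luminescence.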
Cycloheximide cs: Cycloheximide Counterscreen for Small Molecule Inhibitors of Shiga Toxin | max response, % | 300,000 compounds, 12% hits | cell reporter, cycloheximide protein synthesis inhibition counterscreen | AID 2314, 2010; in the data active = max response mostly above about 13%, no sharp cut-off; inactive = mostly below about 14%; note: read at 38.3 µM for the half of the compounds with a filed dose; 0% is about no effect
Shiga toxin inh: A qHTS for Small Molecule Inhibitors of Shiga Toxin. Vero cells, Shiga toxin protein synthesis inhibition reporter. inhibition, % at 38.7 µM. 290,000 compounds, 9.2% hits; in the data active = inhibition mostly above about 28%, no sharp cut-off; inactive = mostly below about 43%; note: 0% is about no effect
HCV inh: qHTS Assay for Inhibitors of Hepatitis C Virus (HCV); Huh7.5.1 HCVcc-Cre infection, luciferase reporter, 44 h; Potency, µM (doses to about 41.8 µM), inactives show top-dose activity change, negative = inhibition, most hits filed as inhibitors; 340,000 compounds, 3.4% hits; note: potency is the fitted concentration of half-maximal effect; % is set by controls: 0 for no effect and ±100 for the full control effect
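Luciferase read-out (15 sec integration) after a 15 min room-temperature substrate step quantifies HCVcc-Cre infection. Cells, 1,000 per well, had compound added 4 h post-plating, then virus at ~0.5 moi, and were cultured 44 h.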
Active calls of the source: *; [ ] = dose if it differs, or a comment. Most compounds without a hit are left out; they make up all but 21% or so of the library. Unless noted, calls come from the whole dose curve; as a rule, active = well fitted inhibition curve with a large enough effect; inconclusive = small, poorly fitted or top-dose-only effect, or another doubt; inactive = no such curve, though single readings can be large or run the other way.

`CCn1nc(NC(=O)C(C)C)c2cc3cccc(C)c3nc21` gave HCMV antiviral -25, Pf growth 48h -44%, Pf growth 96h inconclusive, Cycloheximide cs 0, Shiga toxin inh 23 and HCV inh inconclusive.
For CCCn1nc(C(=O)Nc2nc(-c3ccccn3)cs2)c2ccccc2c1=O the results were HCMV antiviral 28, Pf growth 48h 4.1µM*, Pf growth 96h 4.1µM* and HCV inh 5µM*.
Screening COc1cc(NC(=O)c2cccc(Cl)c2)c(OC)cc1NC(=O)CN1CCCCC1 returned HCMV antiviral inconclusive, Pf growth 48h -15%, Pf growth 96h -20%, Cycloheximide cs -4, Shiga toxin inh 7 and HCV inh 35µM*.
For Cc1nnc(SCC(=O)Nc2ccccc2NC(=O)CSc2nnc(C)s2)s1 the results were HCMV antiviral 13, Pf growth 48h 12%, Pf growth 96h -18%, Cycloheximide cs -5, Shiga toxin inh -8 and HCV inh 7%.
For Cc1ccc(O)c(NC(=O)c2noc3c2CCc2ccccc2-3)c1 the results were HCMV antiviral 14, Pf growth 48h inconclusive, Pf growth 96h 9.3µM*, Cycloheximide cs 43*, Shiga toxin inh 87* and HCV inh inconclusive.
Screening Fc1ccc(-c2csc(-c3cccnc3)n2)cc1F returned HCMV antiviral 64, Pf growth 96h 0%, Cycloheximide cs 23, Shiga toxin inh 61* and HCV inh inconclusive.
`Cc1cc(C)n2nc(-c3cccc(Br)c3)cc2n1` gave HCMV antiviral 111, Pf growth 48h 147%, Pf growth 96h inconclusive, Cycloheximide cs 32* and HCV inh inconclusive.
`Cc1cc(C)cc(OCc2ccc(C(=O)Nc3ccccc3F)o2)c1` gave HCMV antiviral -14.
Cn1c(=O)c2sccc2n2c(CCCC(=O)N3CCCCC3)nnc12 was read as HCMV antiviral -32, Pf growth 48h 18%, Pf growth 96h inconclusive, Cycloheximide cs 1, Shiga toxin inh -8 and HCV inh -4%.
CN1CCN(C(c2ccc(C(F)(F)F)cc2)c2cc(Cl)c3cccnc3c2O)CC1 (stereo not drawn) was read as HCMV antiviral inconclusive, Pf growth 48h inconclusive, Pf growth 96h 3.7µM*, Cycloheximide cs -3 and Shiga toxin inh 12.
O=C(Nc1nc2ccccc2s1)c1cccc(S(=O)(=O)N2CCc3ccccc32)c1 was read as HCMV antiviral -7, Pf growth 48h inconclusive, Pf growth 96h inconclusive, Cycloheximide cs 14*, Shiga toxin inh 21 and HCV inh inconclusive.
For O=C(NN=Cc1cccc([N+](=O)[O-])c1)c1cccc2ccccc12 the results were HCMV antiviral -9 and HCV inh 0%.
For O=C(CSc1nnc(COc2ccc(Cl)cc2Cl)o1)Nc1ccccn1 the results were HCMV antiviral 24, Pf growth 48h 32%, Pf growth 96h 8%, Cycloheximide cs 28*, Shiga toxin inh 60* and HCV inh 14%.
For CSc1ccc(Cl)c(C(=O)NNC(=O)c2cccs2)c1 the results were HCMV antiviral 23 and HCV inh 8%.
CCC(NC(=O)CCl)c1ccc(C)cc1 (stereo not drawn) was read as HCMV antiviral -78*, Pf growth 48h 5.9µM*, Pf growth 96h 1.3µM*, Cycloheximide cs 6, Shiga toxin inh 25 and HCV inh 10%.
Screening CCOc1ccc(NC(=O)COC(=O)c2ccc3c(c2)C(=O)N(CCc2ccccc2)C3=O)cc1 returned HCMV antiviral 19, Pf growth 48h inconclusive, Pf growth 96h -3%, Cycloheximide cs 19*, Shiga toxin inh 66* and HCV inh 7%.
CC(C)(C)C(=O)CN1C(=O)NC(c2ccccc2)(c2ccccc2)C1=O was read as HCMV antiviral 6, Pf growth 48h inconclusive, Pf growth 96h inconclusive, Cycloheximide cs -5, Shiga toxin inh -5 and HCV inh 17%.
Screening Cc1ccc(/C=N/N2CCN(Cc3ccccc3)CC2)cc1 returned HCMV antiviral 23, Pf growth 48h 19%, Pf growth 96h 33%, Cycloheximide cs 17*, Shiga toxin inh 38 and HCV inh 16%.
`CC1CCCC(NC(=O)C2N(CCCN3CCCC3)C(=O)C3C(C(=O)Nc4ccc(Cl)cc4)C4C=CC32O4)C1C` (stereo not drawn) gave HCMV antiviral inconclusive, Pf growth 48h inconclusive, Pf growth 96h 5.9µM*, Cycloheximide cs 3, Shiga toxin inh 5 and HCV inh -15%.
CC(C(=O)OCC(=O)NC1CCCCC1)N1C(=O)c2ccccc2C1=O (stereo not drawn) was read as HCMV antiviral -5 and HCV inh -1%.
`CCOC(=O)c1sc2ccccc2c1S(=O)(=O)N1CCN(c2cccc(OC)c2)CC1` gave HCMV antiviral -5.
`CCOC(=O)C(=O)Nc1nnc2n1CCS2` gave HCMV antiviral 1.
For Cc1ccccc1NC(=O)N[C@H]1CC[C@@]23CCCN2C(=O)CCC[C@H]3C1Cc1ccccc1 (stereo partly drawn) the results were HCMV antiviral 10.
`CCOC(=O)c1ccc(NC(=S)Nc2ccccn2)cc1` gave HCMV antiviral -18, Pf growth 48h 35%, Pf growth 96h 16%, Cycloheximide cs 27*, Shiga toxin inh 40* and HCV inh -7%.
`CCN1CCN(C(=O)/C=C/c2ccc3c(c2)OCO3)CC1` gave HCMV antiviral -32, Pf growth 48h 16%, Pf growth 96h -16%, Cycloheximide cs 16, Shiga toxin inh 19 and HCV inh 11%.
O=C(Nc1ccccc1Cl)ON=C1c2ccccc2-c2ccccc21 was read as Pf growth 48h 41%, Pf growth 96h 65%, Cycloheximide cs 23*, Shiga toxin inh 45* and HCV inh inconclusive.
`COc1ccc(CCNC(=S)N2CCN(S(=O)(=O)c3cccc(F)c3)CC2)cc1` gave HCMV antiviral -29, Pf growth 48h inconclusive, Pf growth 96h inconclusive and HCV inh 6%[8.37 µM].
COc1ccc(-c2cnc3ccccc3n2)cc1NC(=O)CNC(=O)c1ccccc1 was read as HCMV antiviral -36, Pf growth 48h 11%, Pf growth 96h inconclusive, Cycloheximide cs 36*, Shiga toxin inh 36 and HCV inh -5%.
COc1ccc(C(=O)O)cc1S(=O)(=O)Nc1ccc(N2CCCCC2)cc1 was read as HCMV antiviral 2 and HCV inh -2%.
For Cc1ccc(-c2noc(CN(C(=O)c3ccc(C(C)(C)C)cc3)C(C)C)n2)cc1 the results were HCMV antiviral -11.
For CCOC(=O)/C(C(=O)Nc1ccccc1Cl)=C1/NC(C)(C)Cc2ccccc21 the results were HCMV antiviral -24, Pf growth 48h 8%, Pf growth 96h 20%, Cycloheximide cs -1, Shiga toxin inh 9 and HCV inh inconclusive.
COc1ccc(C2=CC(=O)C[C@H](c3ccc(F)cc3)C2)cc1OC was read as HCMV antiviral 16, Pf growth 48h inconclusive, Pf growth 96h inconclusive and HCV inh -16%.
